# Data from the supplement of paper PMC12282887.
# ± gives the standard deviation of the averaged measurements.
# Key:
# Test in all cases: promoter activity interaction Z-score (Lux/OD deviation from empty-vector control); higher = stronger promoter induction by the compound
# [1] = system: E. coli BW25113 acrABp lux reporter
# Summary of the method: (§1)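 E. coli BW25113 (wild type or marA, soxS or rob deletion) carrying low-copy luxCDABE promoter reporters grew in 40 µl LB Lennox in 384-well plates at 37°C. Each compound was tested at four 1:2 dilutions in biological duplicates. OD600 and luminescence were read every 30 min for 12 h. Areas were taken over 0–8 h (wild type) or 1–9 h (mutants), and wells below 10% of median growth area were removed. The score is the Z-transformed residual of growth-normalised luminescence fitted against the empty-vector control.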
# [2] = system: E. coli BW25113 marRABp lux reporter
# Summary of the method: as §1
# [3] = system: E. coli BW25113 micFp lux reporter
# Summary of the method: as §1
# [4] = system: E. coli BW25113 ompFp lux reporter
# Summary of the method: as §1
# [5] = system: E. coli BW25113 robp lux reporter
# Summary of the method: as §1
# [6] = system: E. coli BW25113 soxSp lux reporter
# Summary of the method: as §1
# [7] = system: E. coli BW25113 tolCp lux reporter
# Summary of the method: as §1
# [8] = 1.7 µg/ml, genetic background: wild type
# [9] = 1.7 µg/ml, genetic background: ΔmarA
# [10] = 1.7 µg/ml, genetic background: Δrob
# [11] = 1.7 µg/ml, genetic background: ΔsoxS
# [12] = 3.5 µg/ml, genetic background: wild type
# [13] = 3.5 µg/ml, genetic background: ΔmarA
# [14] = 3.5 µg/ml, genetic background: Δrob
# [15] = 3.5 µg/ml, genetic background: ΔsoxS
# [16] = 6.9 µg/ml, genetic background: wild type
# [17] = 6.9 µg/ml, genetic background: ΔmarA
# [18] = 6.9 µg/ml, genetic background: Δrob
# [19] = 6.9 µg/ml, genetic background: ΔsoxS
# [20] = 13.9 µg/ml, genetic background: wild type
# [21] = 13.9 µg/ml, genetic background: ΔmarA
# [22] = 13.9 µg/ml, genetic background: Δrob
# [23] = 13.9 µg/ml, genetic background: ΔsoxS
smiles,measurement,setting,value
NC(=O)c1cc[n+](CC2=C(C(=O)[O-])N3C(=O)[C@@H](NC(=O)[C@@H](c4ccccc4)S(=O)(=O)O)[C@H]3SC2)cc1 [Cefsulodin],promoter activity interaction Z-score,[1]; [8],0.269 ± 0.15
same,promoter activity interaction Z-score,[1]; [9],0.601 ± 0.24
same,promoter activity interaction Z-score,[1]; [10],-0.158 ± 0.15
same,promoter activity interaction Z-score,[1]; [11],-0.315 ± 0.077
same,promoter activity interaction Z-score,[1]; [12],0.0267 ± 0.076
same,promoter activity interaction Z-score,[1]; [13],0.343 ± 0.28
same,promoter activity interaction Z-score,[1]; [14],0.17 ± 0.29
same,promoter activity interaction Z-score,[1]; [15],-0.28 ± 0.31
same,promoter activity interaction Z-score,[1]; [16],0.306 ± 0.13
same,promoter activity interaction Z-score,[1]; [17],-0.189 ± 0.29
same,promoter activity interaction Z-score,[1]; [18],-0.455 ± 0.052
same,promoter activity interaction Z-score,[1]; [19],-0.399 ± 0.055
same,promoter activity interaction Z-score,[1]; [20],0.379 ± 0.28
same,promoter activity interaction Z-score,[1]; [21],-0.532 ± 0.81
same,promoter activity interaction Z-score,[1]; [22],0.198 ± 0.17
same,promoter activity interaction Z-score,[1]; [23],0.0814 ± 0.14
same,promoter activity interaction Z-score,[2]; [8],0.0888 ± 0.07
same,promoter activity interaction Z-score,[2]; [9],-0.156 ± 0.32
same,promoter activity interaction Z-score,[2]; [10],-0.151 ± 0.05
same,promoter activity interaction Z-score,[2]; [11],-0.273 ± 0.013
same,promoter activity interaction Z-score,[2]; [12],0.026 ± 0.046
same,promoter activity interaction Z-score,[2]; [13],-0.154 ± 0.15
same,promoter activity interaction Z-score,[2]; [14],-0.188 ± 0.075
same,promoter activity interaction Z-score,[2]; [15],-0.12 ± 0.063
same,promoter activity interaction Z-score,[2]; [16],-0.199 ± 0.15
same,promoter activity interaction Z-score,[2]; [17],-0.257 ± 0.49
same,promoter activity interaction Z-score,[2]; [18],-0.271 ± 0.049
same,promoter activity interaction Z-score,[2]; [19],-0.324 ± 0.025
same,promoter activity interaction Z-score,[2]; [20],1.24 ± 1.6
same,promoter activity interaction Z-score,[2]; [21],0.729 ± 0.25
same,promoter activity interaction Z-score,[2]; [22],0.241 ± 0.029
same,promoter activity interaction Z-score,[2]; [23],0.341 ± 0.012
same,promoter activity interaction Z-score,[3]; [8],0.14 ± 0.014
same,promoter activity interaction Z-score,[3]; [9],-0.0463 ± 0.21
same,promoter activity interaction Z-score,[3]; [10],0.0953 ± 0.35
same,promoter activity interaction Z-score,[3]; [11],-0.338 ± 0.047
same,promoter activity interaction Z-score,[3]; [12],0.0738 ± 0.052
same,promoter activity interaction Z-score,[3]; [13],-0.0526 ± 0.14
same,promoter activity interaction Z-score,[3]; [14],-0.0549 ± 0.0043
same,promoter activity interaction Z-score,[3]; [15],-0.224 ± 0.027
same,promoter activity interaction Z-score,[3]; [16],0.373 ± 0.2
same,promoter activity interaction Z-score,[3]; [17],-0.161 ± 0.17
same,promoter activity interaction Z-score,[3]; [18],0.046 ± 0.26
same,promoter activity interaction Z-score,[3]; [19],-0.32 ± 0.14
same,promoter activity interaction Z-score,[3]; [20],0.27 ± 0.18
same,promoter activity interaction Z-score,[3]; [21],-0.237 ± 0.007
same,promoter activity interaction Z-score,[3]; [22],-0.0142 ± 0.099
same,promoter activity interaction Z-score,[3]; [23],-0.324 ± 0.022
same,promoter activity interaction Z-score,[4]; [8],0.0922 ± 0.034
same,promoter activity interaction Z-score,[4]; [9],-0.437 ± 0.1
same,promoter activity interaction Z-score,[4]; [10],0.00718 ± 0.63
same,promoter activity interaction Z-score,[4]; [11],-0.453 ± 0.23
same,promoter activity interaction Z-score,[4]; [12],0.101 ± 0.094
same,promoter activity interaction Z-score,[4]; [13],0.0789 ± 0.37
same,promoter activity interaction Z-score,[4]; [14],-0.19 ± 0.099
same,promoter activity interaction Z-score,[4]; [15],-0.294 ± 0.097
same,promoter activity interaction Z-score,[4]; [16],0.254 ± 0.0045
same,promoter activity interaction Z-score,[4]; [17],-0.42 ± 0.15
same,promoter activity interaction Z-score,[4]; [18],-0.561 ± 0.17
same,promoter activity interaction Z-score,[4]; [19],-0.258 ± 0.67
same,promoter activity interaction Z-score,[4]; [20],2.4 ± 0.66
same,promoter activity interaction Z-score,[4]; [21],1.43 ± 0.62
same,promoter activity interaction Z-score,[4]; [22],1.29 ± 0.045
same,promoter activity interaction Z-score,[4]; [23],0.329 ± 1.2
same,promoter activity interaction Z-score,[5]; [8],0.353 ± 0.3
same,promoter activity interaction Z-score,[5]; [9],-0.684 ± 0.45
same,promoter activity interaction Z-score,[5]; [10],-0.402 ± 0.66
same,promoter activity interaction Z-score,[5]; [11],-0.564 ± 0.41
same,promoter activity interaction Z-score,[5]; [12],0.22 ± 0.28
same,promoter activity interaction Z-score,[5]; [13],-0.459 ± 0.031
same,promoter activity interaction Z-score,[5]; [14],-0.153 ± 0.28
same,promoter activity interaction Z-score,[5]; [15],-0.0266 ± 0.11
same,promoter activity interaction Z-score,[5]; [16],0.775 ± 0.033
same,promoter activity interaction Z-score,[5]; [17],-1.06 ± 0.66
same,promoter activity interaction Z-score,[5]; [18],-0.421 ± 0.63
same,promoter activity interaction Z-score,[5]; [19],-0.255 ± 0.017
same,promoter activity interaction Z-score,[5]; [20],-0.0503 ± 0.35
same,promoter activity interaction Z-score,[5]; [21],-0.32 ± 0.51
same,promoter activity interaction Z-score,[5]; [22],-0.936 ± 0.25
same,promoter activity interaction Z-score,[5]; [23],-1.59 ± 0.21
same,promoter activity interaction Z-score,[6]; [8],0.243 ± 0.14
same,promoter activity interaction Z-score,[6]; [9],0.0161 ± 0.021
same,promoter activity interaction Z-score,[6]; [10],0.337 ± 0.44
same,promoter activity interaction Z-score,[6]; [11],-0.145 ± 0.16
same,promoter activity interaction Z-score,[6]; [12],0.223 ± 0.013
same,promoter activity interaction Z-score,[6]; [13],0.0152 ± 0.069
same,promoter activity interaction Z-score,[6]; [14],0.186 ± 0.38
same,promoter activity interaction Z-score,[6]; [15],0.0422 ± 0.085
same,promoter activity interaction Z-score,[6]; [16],0.195 ± 0.0077
same,promoter activity interaction Z-score,[6]; [17],-0.0335 ± 0.17
same,promoter activity interaction Z-score,[6]; [18],0.0477 ± 0.44
same,promoter activity interaction Z-score,[6]; [19],-0.0923 ± 0.35
same,promoter activity interaction Z-score,[6]; [20],0.167 ± 0.16
same,promoter activity interaction Z-score,[6]; [21],-0.302 ± 0.11
same,promoter activity interaction Z-score,[6]; [22],-0.117 ± 0.011
same,promoter activity interaction Z-score,[6]; [23],-0.0117 ± 0.15
same,promoter activity interaction Z-score,[7]; [8],0.715 ± 0.94
same,promoter activity interaction Z-score,[7]; [9],-0.256 ± 0.052
same,promoter activity interaction Z-score,[7]; [10],0.191 ± 0.14
same,promoter activity interaction Z-score,[7]; [11],-1.1 ± 0.63
same,promoter activity interaction Z-score,[7]; [12],-0.195 ± 0.71
same,promoter activity interaction Z-score,[7]; [13],-0.0142 ± 0.11
same,promoter activity interaction Z-score,[7]; [14],0.0051 ± 0.65
same,promoter activity interaction Z-score,[7]; [15],-0.229 ± 0.0049
same,promoter activity interaction Z-score,[7]; [16],0.976 ± 0.34
same,promoter activity interaction Z-score,[7]; [17],-0.562 ± 0.45
same,promoter activity interaction Z-score,[7]; [18],-0.0786 ± 0.68
same,promoter activity interaction Z-score,[7]; [19],-0.444 ± 0.1
same,promoter activity interaction Z-score,[7]; [20],-0.259 ± 0.34
same,promoter activity interaction Z-score,[7]; [21],-0.283 ± 0.28
same,promoter activity interaction Z-score,[7]; [22],-0.0472 ± 0.28
same,promoter activity interaction Z-score,[7]; [23],-0.088 ± 0.34
